Assay results reported in PubChem BioAssay AID1159506 (National Center for Advancing Translational Sciences (NCATS), 2015).
In all, about 59,000 sequences were measured (the read-out: median about -0.00055, lowest 2% from about -2 on). The sample as a whole holds a higher share of the lowest values than the screen did.

Experiment: Identification of proteins required for the processing of the EWS-FLI1 nascent transcript;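 further: robust z of luciferase light less the median z of siRNAs with the same seed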
Conditions: TC32 Ewing sarcoma NR0B1-luc vs CMV-luc (EWS-FLI1 target promoter against control promoter), 48 h; screened at 20 nM (by protocol)
Method in brief: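 Three siRNAs per gene, each in a separate well at 20 nM, were transfected into TC32 cells bearing either reporter construct. Luminescence was measured two days on, and per-gene comparison relied on seed-corrected Z values.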

Row | Sequence | seed-corrected z-score
1 | UGAUUUAAUCUUGCCGCCC against PHLDB1 | 0.669
2 | UUUCGUGUUGCCGUAUUUC against GEMIN5 | 0.131
3 | UAGAUGCUCAGGGAUCACC against AS3MT | 1.06
4 | AAUUUGUUCACGUAAACUU against POU3F2 | 0.623
5 | AAAGGGAUGCUCCAAGCGC against NME3 | 0.482
6 | UAUGAUGGAGGCGUAGUUC against MYCL | 0.678
7 | UUUCAAUCCUUCCUCCUUA against IFNA7 | -0.487
8 | AUAUGUGCAGUCUUCUCCC against LINC00200 | -0.44
9 | UACAUGUCAAAUGAGCUCC against KIR2DL5B | -2.25
10 | UCAUGUUCAACCCAAACUC against ANKMY1 | -4.15
11 | AAAAGGUAAACAGUGCUGG against HCAR1 | -2.61
12 | UAAUAGACCACGGAGUCUU against TMEM130 | -3.42
13 | UGACUGGAUAUAUCCACUG against RAB20 | 0.37
14 | UUCGUAGUGGAGUGAAUCC against DHH | -0.195
15 | UCUUCUUUAUGUACCACCG against CDC37L1 | 0.00159
16 | AAACCUUCCAUUGUUGAGG against ACADVL | 0.629
17 | UAAUGUAGAACAUUUUGAC against LECT2 | 0.659
18 | UGAGGUACUCGCUUUCCUG against TCTE1 | -0.587
19 | UUAGAUACGACAUAAGCAG against PGAP1 | 0.122
20 | AGAGUUAAAACUGGAGGCG against POU2F3 | 0.349
21 | UCAUUGAUCUAAAACGACC against PPFIA1 | 0.863
22 | UUUGCAUUCAUAAAGAAUU against ING3 | -0.246

Row | Sequence | seed-corrected z-score
23 | UUUGAUCUCAUCGGUGCCC against PIAS1 | -0.0672
24 | AUAGAUCCUAAAGAACUGG against GPR141 | -0.531
25 | UUCUCUUCAACCCACUUGG against JAKMIP1 | -2.7
26 | UUUGAGUCCACCACGAAGC against MYH3 | -0.0465
27 | UCUGAUAGCAAUAACUUGG against PPCS | -0.294
28 | UAGGCAUCGAUGUGGAAGC against TELO2 | 2.04
29 | UGUUCUUGAACUGUAGUAC against RNF40 | 0.119
30 | AAUUCGCAAAGAAUGAUGC against CNN1 | 0.159
31 | UUCUGAUUCCCAAACAGUG against COMMD8 | -1.88
32 | UGGGAUUUUAAAACGGCGG against DPP9 | 0.0729
33 | UAGCCCUCACCAUAGAUGC against SYNGR2 | 0.181
34 | UUCCUUCUCAGGAUAGUGG against IYD | 0.306
35 | UUCUCGUUCUGUUAAGUUC against CCDC144B | 0.479
36 | UUGGAUACAAAGGAACAAC against DHX32 | -0.291
37 | UAAUAUUACCUUUAUGUUG against TBC1D3P2 | 2.12
38 | UUAUGGAAUGUCGUUUUCC against FAM228A | 0.0891
39 | AUACUGAAAAUAGUACAUG against KMT5A | 0.332
40 | UUAAUCGGCACAGCUGUUC against RSBN1 | -0.543
41 | AUAGCUGCAGGAUCUAAGC against POLR3A | -3.95
42 | UACUUUCAUAUGCAGGUCC against PCDH8 | -1.4
43 | UGAUGAUUAUCUUUGAAUG against IGFBP3 | 0.761
44 | UAAACAGUGAUUGCACCAC against ZNF497 | -1.22

Row | Sequence | seed-corrected z-score
45 | UUUUGUUCGUCUCCGUUCC against AK4 | 0.42
46 | UAUGUGCACACGGUCUUGA against NRN1 | -1.7
47 | UUUCCUGUAAAUCCCACAG against TSSC1 | 0.399
48 | UUGCAUUUUCAGGUACUUG against RDH5 | -0.555
49 | AACCGGAUUAAGGAAAGUG against BTBD1 | -0.375
50 | UAGGUAACCAUAGUACUCA against ISY1 | -2.1
51 | UUUAGGUAAAUGAACUCUC against ANGPTL2 | 0.169
52 | AAUGCUAUAAAAUCCGUGG against C11orf95 | 0.671
53 | UUUCCAUAGGAGACGAUGC against CTSG | 0.0794
54 | UCAGGGCUCAGACAGGACU against TSC22D3 | -2.02
55 | UCGGAUGUAUCUGAGGUGC against DCAF8L1 | -0.269
56 | UGAGUUUCCAGGCUAUCAC against CCDC122 | -2.99
57 | UCUGCUGCUCGUCAAGUUC against MAP2K2 | 1.77
58 | GACGGCAUCAAUCAGGUCC against PYCR1 | 0.0435
59 | AACCGUUCAUCCUUCGUGC against KLHL6 | -0.163
60 | UAUAUCGACAGCUCAGCUC against SUPT6H | -4.43
61 | UGAAUGCUGAGAACUGUGC against PAPPA2 | -0.138
62 | UUUCAGCUUAGGAAAGGCA against KRTDAP | -4.29
63 | UCAGGUAGAACACUUUGCU against YWHAG | 0.113
64 | UGAUAUAUAACUUAGAUGG against VWA9 | -12.6
65 | UUCUUGACUAUCUUCAUCU against CBX4 | -0.275
66 | ACUUUUUACCUCCUCAUUC against OR4E2 | 1.72

Row | Sequence | seed-corrected z-score
67 | AUGAUGUUCCUUGAAGUUC against DHRS2 | -0.594
68 | UGAGGUCCCAGAUUCUCAG against FBXW4 | 0.248
69 | UGAGUUGAACACGUAGCCC against ALPI | 0.286
70 | UUGUAAUCAAAGUAGUAGC against PSMD8 | -5.85
71 | UGCCGAACCACUUCCAGAG against TNRC18P2 | -1.02
72 | AAGGUGUUCACGUAGGCUG against CLN3 | -2.78
73 | AAGUUUAUAUACACUUUUG against NDUFS6 | 0.771
74 | UUUAGCAACAGAGUCCACC against MAP2K6 | 0.538
75 | UCGGUUGUAUAUGUCAUCC against KIAA0100 | 0.141
76 | UAACUUCAAACCGAUUUCU against TRMU | -0.389
77 | UCAUUCAUCAGGUUCAUGC against TPD52L1 | 1.32
78 | UACUUAACCGGGAAGCUAC against NUMB | -0.172
79 | UUGGUUGCAUCCCUGUCCG against PPP1R27 | -3.59
80 | AUAGCUGCGAACAAAGGCC against ZNF404 | -6.09
81 | UUUUCCACAACCGUAGUCA against GOLGA8G | 0.524
82 | AUGAUGCUAGGGUCGGUGC against E2F2 | -0.689
83 | UAUAUGUCUUGAUUAUCCU against NMS | 0.309
84 | UUCCUCAUGAUUGUCCUCA against GABARAPL1 | -0.0836
85 | UCAUCAUCAAAGGCGAUGG against GDNF | -2.86
86 | UCUCUGUCCUCAAAAGUGG against CLCN4 | -0.277
87 | UUGGACAAAAGAUAAGAGC against SNRNP40 | -0.258
88 | UUUUAUUCCCUGUAUCAUG against ZNF619 | -2.89

Row | Sequence | seed-corrected z-score
89 | UCACUAUCAAGUCUGGUAC against CSMD3 | 0.55
90 | AUAAUCACACUGUCAACUG against ACAA2 | -0.323
91 | UACAUUGUGAGAUCCCUGG against C17orf78 | -2.15
92 | UACUAACUUUUCGAUGUCC against MX2 | 0.257
93 | UGAAGUUCAGCUACUAGCC against DIMT1 | -0.104
94 | UUAUGUAUCAUUGGAACCA against LOC388780 | 0.0558
95 | UCAGCUAACAAAGAGUCGC against STAG3 | 0.617
96 | UGAGGACAUCGAAGAGGCC against HTR6 | 1.21
97 | AGAUAGUACACUCAUAUGG against ZNF791 | -2.77
98 | UUAUGGUCUUGAGGUAAGG against RNF6 | 0.418
99 | AAACCAAUAGGAAUUGACU against HINT3 | 0.612
100 | UGAGUGCUUACUGGUUUGC against C9orf47 | -3.58
101 | UUUGAGUCCUCAUGGGUGG against GTF3C4 | 1.63
102 | UCCCAUUCCACUGCUACUG against RBMX | -2.45
103 | UAAUCAUCCCGACCAACGC against P2RY10 | -0.625
104 | AAGUUACCCACGUAGAUGC against SRSF1 | -1.35
105 | UGUAUUACAAUAUUCCUUC against LACE1 | -0.00635
106 | AAAUGGAAAUUCUCGAUGU against HTN1 | 0.36
107 | AGAUCAAUUAGUAAUCCUC against CHM | -0.298
108 | UACCGAUUUGGUAAUAUCG against LY75 | -0.557
109 | UUUGUUCAUCACGAAAGUC against SDHAF3 | -0.383
110 | UAAAUCUGCUCUCCUUUCC against LY86 | 0.785

Row | Sequence | seed-corrected z-score
111 | AAAUUCGUAAGCUCUGUGG against C2orf70 | 1.37
112 | UCUGUUGGUACUGUGCAGG against PPA1 | -1.37
113 | UUAUUGUCAAGUUCUGAUG against EFCAB14 | 0.0178
114 | UUGAUCACCUCAGAGGCCG against USE1 | -1.2
115 | UUUGUUCAAGGUUAAUCCC against LRRC27 | 0.333
116 | UCUGUGAACACCGGCAUGU against NCLN | 2.18
117 | UCAGCGAACAUGUCCAGGG against CD2BP2 | 0.587
118 | AAUGUACUAUCUACUUGCC against ZNF507 | -0.378
119 | AAAGUUGCUAUGAAGCGAG against PSMA8 | -2.62
120 | UUCCGUAAGACUGACACUC against REG4 | -15.5
121 | UUUUGUCCCGGAACAUGCG against BCR | -0.22
122 | AAACUUGGUUGAGUGAUCC against KRBA2 | 0.654
123 | UGAAUGGACAGUAUCUCUG against CCDC54 | -0.774
124 | UAAGAUAUUUGUCCAACAG against YWHAB | 0.25
125 | UAACAUCGCACCAGUAAUC against L3MBTL4 | -0.0952
126 | UCUGAAACAAUCCUCACUC against LINC00598 | -0.139
127 | UGAGCUACCAUAUGCUUCA against RBMY1F | -0.266
128 | AUAGUUAUCCUUUAAUAAC against SLC2A3 | -2.2
129 | UCAAUUUUGAGUCCAUUGG against ANKRD46 | 0.911
130 | UGAUGUAAAAUCAAAGGUU against KRT6C | 0.491
131 | AACAGGACAAUUUUAGCAC against OR1L1 | -2.6
132 | UCUGUUAGCAGCUGGUUUG against SH3D19 | -2.01
